Experiment [1] in a line: qHTS assay to identify aromatase inhibitors - cell viability counter screen (AID 743084).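 Also: cells stimulated with testosterone during compound exposure; nearly all actives have a fitted effect of over 55% in size.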
In experiment [2] the target is Aryl hydrocarbon receptor (Homo sapiens) (UniProt P35869). Nature of the experiment: qHTS assay to identify small molecule that activate the aryl hydrocarbon receptor (AhR) signaling pathway (AID 743085).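 Also: HG2L7.5c1 human HepG2 liver cells with stably integrated DRE-driven firefly reporter; series mostly up to about 70 µM; nearly all actives have a fitted effect of over 15% in size.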 A digest of the protocol:
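AhR agonist activity is inferred from enhanced light output of a DRE-controlled firefly luciferase reporter in HepG2 cells, measured with ONE-Glo following 24 h treatment at 37C.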

Experiment [3] in a line: qHTS assay for small molecule agonists of the antioxidant response element (ARE) signaling pathway (AID 743202; active = well fitted activation curve with a large enough effect in the signal ratio in the repeat runs, not every such curve was filed as active; the % refers to the signal ratio). The method, boiled down: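 HepG2 ARE-bla cells; 16 h treatment at 37 C; FRET-based beta-lactamase fluorescence read after 2 h substrate incubation at room temperature.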
Experiment [4] is described as follows: qHTS assay for small molecule agonists of the antioxidant response element (ARE) signaling pathway - cell viability counter screen (AID 743203; calls by dose curve; also: nearly all actives have a fitted effect of over 55% in size). The method, boiled down: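 Measured in the same wells as the beta-lactamase ARE reporter, this read-out is CellTiter-Glo luminescence from HepG2 ARE-bla cells given compounds for 16 hrs.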
Experiment [5] in a line: qHTS assay for small molecule activators of the heat shock response signaling pathway - cell viability counter screen (AID 743209). Also: nearly all actives have a fitted effect of over 50% in size. A digest of the protocol: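 Same-well multiplex: after 2.5 h room-temperature incubation with LiveBLAzer B/G substrate and fluorescence reading, CellTiter-Glo reagent was added to HSE-bla HeLa cells that had received compound for 5 h at 37 C; luminescence read after 30 min.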

Experiment [6] deals with Peroxisome proliferator-activated receptor delta (Homo sapiens) (UniProt Q03181). Description: qHTS assay to identify small molecule agonists of the peroxisome proliferator-activated receptor delta (PPARd) signaling pathway (AID 743212; calls by dose curve). The method, boiled down:
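Tox21 library screened in GeneBLAzer PPARd UAS-bla HEK293H cells. After compound treatment at 37 C, a FRET-based beta-lactamase substrate was applied for 2 h and fluorescence recorded.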

Experiment [7] can be described thus: qHTS assay to identify small molecule antagonists of the peroxisome proliferator-activated receptor delta (PPARd) signaling pathway - cell viability counter screen (AID 743213). Also: nearly all actives have a fitted effect of over 50% in size. The method, boiled down:
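Viability counter-screen, qHTS format: PPARd-bla HEK293H, L165041 300 nM final, 17 h compound exposure at 37 C, CellTiter-Glo luminescence after 30 min RT.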

In experiment [8] the target is Peroxisome proliferator-activated receptor delta (Homo sapiens) (UniProt Q03181). Nature of the experiment: qHTS assay to identify small molecule antagonists of the peroxisome proliferator-activated receptor delta (PPARd) signaling pathway (AID 743215; active = well fitted inhibition curve with a large enough effect in the signal ratio in the repeat runs, not every such curve was filed as active; the % refers to the signal ratio;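 also: cells stimulated with agonist L165041 at 300 nM final during compound exposure; series mostly up to about 62 µM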). The method, boiled down:
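Fluorescence from cleaved LiveBLAzer B/G FRET substrate (2 h, room temperature) reports PPARd-driven beta-lactamase in HEK293H UAS-bla cells. Cells had been treated 17 h at 37 C with compound plus 300 nM final L165041.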

Experiment [9] in a line: qHTS assay to identify small molecule agonists of the farnesoid-X-receptor (FXR) signaling pathway - cell viability counter screen (AID 743218). Also: nearly all actives have a fitted effect of over 45% in size. A digest of the protocol: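 Readout: CellTiter-Glo luminescence, 30 min RT, multiplexed after the FXR-bla FRET reading. HEK 293T FXR-UAS-bla cells received compound 5 h post-plating and were incubated 16 h at 37 C.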
Experiment [10] has as its target Bile acid receptor (Homo sapiens) (UniProt Q96RI1). Nature of the experiment: qHTS assay to identify small molecule agonists of the farnesoid-X-receptor (FXR) signaling pathway (AID 743220; active = well fitted activation curve with a large enough effect in the signal ratio in the repeat runs, not every such curve was filed as active; the % refers to the signal ratio). A digest of the protocol: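 FXR-UAS-bla HEK 293T cells carrying a UAS-driven beta-lactamase reporter were plated for 5 h at 37C/5% CO2, then exposed to DMSO-dissolved Tox21 10K compounds for 16 h at 37C. A LiveBLAzer B/G FRET substrate was loaded for 2 h at room temperature before fluorescence reading.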

Experiment [11] can be described thus: qHTS assay to identify small molecule antagonists of the farnesoid-X-receptor (FXR) signaling pathway - cell viability counter screen (AID 743221; active = well fitted cell-killing curve with a large enough effect in the repeat runs, not every such curve was filed as active; also: nearly all actives have a fitted effect of over 50% in size). A digest of the protocol:
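After a 5 h settling period, FXR-bla HEK 293T cells receive compound and chenodeoxycholic acid (50 uM final) and incubate 16 h at 37 C; CellTiter-Glo luminescence, read after 30 min at room temperature, reports cell viability.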

The target of experiment [12] is Vitamin D3 receptor (Homo sapiens) (UniProt P11473). Description: qHTS assay to identify small molecule agonists of the vitamin D receptor (VDR) signaling pathway (AID 743222; calls by dose curve). A digest of the protocol:
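Following 4 h attachment at 37C, VDR-bla cells (2,000 per well) received DMSO-dissolved compounds or controls. After 16 h incubation, LiveBLAzer B/G FRET substrate was added and fluorescence read 2 h later at room temperature.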

Experiment [13] has the same target. Nature of the experiment: qHTS assay to identify small molecule antagonists of the vitamin D receptor (VDR) signaling pathway (AID 743223; active = well fitted inhibition curve with a large enough effect in the signal ratio in the repeat runs, not every such curve was filed as active; the % refers to the signal ratio). A digest of the protocol:
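Reporter line VDR-bla; stimulus 1alpha,25-(OH)2 vitamin D3, 3 nM final; compound co-addition, 16 h 37C/5% CO2; LiveBLAzer B/G substrate 2 h RT; fluorescence intensity.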

Experiment [14] addresses Peroxisome proliferator-activated receptor gamma (Homo sapiens) (UniProt P37231). Nature of the experiment: qHTS assay to identify small molecule agonists of the peroxisome proliferator-activated receptor gamma (PPARg) signaling pathway (AID 743094; active = well fitted activation curve with a large enough effect in the signal ratio in the repeat runs, not every such curve was filed as active; the % refers to the signal ratio; also: potency is read from the fitted curve at half-maximal effect). A digest of the protocol:
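Cell-based bla reporter, HEK293H background, PPARg-driven UAS. Pre-incubation 5 h, 37C, 5% CO2. Compound 17 h, 37C. Substrate 1 h RT; fluorescence.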

Experiment [15] can be described thus: qHTS assay to identify small molecule antagonists of the peroxisome proliferator-activated receptor gamma (PPARg) signaling pathway - cell viability counter screen (AID 743194). Also: nearly all actives have a fitted effect of over 55% in size. The method, boiled down: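 Cytotoxicity counter screen in PPARg-bla HEK293H cells, same wells as reporter assay. Compounds plus 50 nM rosiglitazone (final) for 17 h at 37 C, then viability read by CellTiter-Glo luminescence.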

Experiment [16] can be described thus: qHTS assay to identify small molecule agonists of the peroxisome proliferator-activated receptor delta (PPARd) signaling pathway - cell viability counter screen (AID 743211). Also: nearly all actives have a fitted effect of over 55% in size. A digest of the protocol:
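qHTS cell viability: PPARd-bla HEK293H; 17 h cpd, 37C; CellTiter-Glo, luminescence at 30 min RT.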

Experiment [17] can be described thus: qHTS assay to identify small molecule that activate the aryl hydrocarbon receptor (AhR) signaling pathway - cell viability counter screen (AID 743086).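 Also: HepG2 liver cells carrying the AhR DRE luciferase reporter; series mostly up to about 70 µM; nearly all actives have a fitted effect of over 45% in size.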 A digest of the protocol:
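HepG2-AhR-luc (HG2L7.5c1) cells, 4000/well, treated 24 h at 37 C with compound; viability measured as CellTiter-Fluor fluorescence after 30 min in the same wells as the luciferase read.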

A short description of experiment [18]: qHTS assay for small molecule activators of the heat shock response signaling pathway (AID 743210; active = well fitted activation curve with a large enough effect in the signal ratio in the repeat runs, with a control signal flat, not every such curve was filed as active; the % refers to the signal ratio;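 also: HeLa cells with beta-lactamase reporter driven by heat shock elements; series mostly up to about 63 µM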). The method, boiled down:
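Following overnight attachment, HSE-bla HeLa cells received test compounds for 5 h at 37 C; beta-lactamase activity was then detected via FRET substrate fluorescence.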

The target in experiment [19] is Peroxisome proliferator-activated receptor gamma (Homo sapiens) (UniProt P37231). Nature of the experiment: qHTS assay to identify small molecule antagonists of the peroxisome proliferator-activated receptor gamma (PPARg) signaling pathway (AID 743191; calls by dose curve; also: series mostly up to about 63 µM; nearly all actives have a fitted effect of over 30% in size). The method, boiled down: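 GeneBLAzer PPARg UAS-bla HEK293H cells, 5 h post-plating, exposed to compounds 17 h at 37C. LiveBLAzer B/G FRET substrate added for 1 h at room temperature; beta-lactamase reporter read by fluorescence intensity.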

Experiment [20] has as its target Bile acid receptor (Homo sapiens) (UniProt Q96RI1). Nature of the experiment: qHTS assay to identify small molecule antagonists of the farnesoid-X-receptor (FXR) signaling pathway (AID 743217; active = well fitted inhibition curve with a large enough effect in the signal ratio in the repeat runs, not every such curve was filed as active; the % refers to the signal ratio). A digest of the protocol: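 FRET fluorescence after 2 h room-temperature LiveBLAzer loading gives the readout. Prior step: FXR-bla HEK 293T cells, seeded and incubated 5 h, received test compounds plus 50 uM final CDCA for 16 h at 37 °C.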

SMILES strings stand for the structures. Inconclusive results are not listed. Calls of active or inactive are those of the source. Unless noted, calls follow the shape of the dose curve; as a rule, active = well fitted curve in the direction sought with a large enough effect in the repeat runs; inconclusive = weak or mixed curves; inactive = no such curve, though single readings can be large; an effect the other way counts as inactive or inconclusive.

Sequence of Aryl hydrocarbon receptor (Homo sapiens) (P35869 whole entry, looked up): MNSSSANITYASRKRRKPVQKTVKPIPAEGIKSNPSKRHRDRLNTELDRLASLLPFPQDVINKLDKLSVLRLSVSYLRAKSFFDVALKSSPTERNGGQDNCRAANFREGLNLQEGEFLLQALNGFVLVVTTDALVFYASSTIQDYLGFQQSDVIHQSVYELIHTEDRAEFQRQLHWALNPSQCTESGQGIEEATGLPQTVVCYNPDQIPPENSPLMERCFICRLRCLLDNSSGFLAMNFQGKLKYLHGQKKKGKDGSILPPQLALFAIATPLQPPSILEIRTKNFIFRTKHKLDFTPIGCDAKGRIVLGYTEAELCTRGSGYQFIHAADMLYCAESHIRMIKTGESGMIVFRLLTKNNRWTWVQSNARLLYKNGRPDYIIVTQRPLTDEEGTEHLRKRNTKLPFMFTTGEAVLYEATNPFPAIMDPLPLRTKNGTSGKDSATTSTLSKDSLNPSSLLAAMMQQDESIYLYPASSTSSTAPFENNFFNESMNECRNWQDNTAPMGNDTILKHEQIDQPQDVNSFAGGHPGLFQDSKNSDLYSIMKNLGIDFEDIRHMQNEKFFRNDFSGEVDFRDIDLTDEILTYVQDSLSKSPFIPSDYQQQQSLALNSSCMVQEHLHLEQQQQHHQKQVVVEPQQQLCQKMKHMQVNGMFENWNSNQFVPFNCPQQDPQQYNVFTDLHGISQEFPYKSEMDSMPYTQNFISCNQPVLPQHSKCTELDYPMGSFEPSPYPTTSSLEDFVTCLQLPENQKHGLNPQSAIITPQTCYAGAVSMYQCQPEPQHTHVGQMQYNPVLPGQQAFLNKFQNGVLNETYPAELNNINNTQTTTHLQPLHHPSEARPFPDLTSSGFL
Sequence of Bile acid receptor (Homo sapiens) (Q96RI1 whole entry, looked up): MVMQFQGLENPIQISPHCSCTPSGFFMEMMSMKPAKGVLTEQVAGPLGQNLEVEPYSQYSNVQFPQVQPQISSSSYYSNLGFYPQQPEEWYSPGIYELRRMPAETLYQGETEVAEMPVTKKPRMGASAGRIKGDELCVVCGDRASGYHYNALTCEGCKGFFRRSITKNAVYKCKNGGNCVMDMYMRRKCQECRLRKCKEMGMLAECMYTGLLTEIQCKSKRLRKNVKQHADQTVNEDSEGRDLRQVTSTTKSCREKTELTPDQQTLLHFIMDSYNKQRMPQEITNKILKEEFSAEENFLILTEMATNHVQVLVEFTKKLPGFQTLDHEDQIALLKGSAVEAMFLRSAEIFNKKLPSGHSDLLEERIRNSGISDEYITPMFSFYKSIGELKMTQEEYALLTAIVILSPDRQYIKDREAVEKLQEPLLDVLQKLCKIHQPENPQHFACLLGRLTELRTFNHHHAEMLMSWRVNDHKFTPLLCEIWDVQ
Sequence of Peroxisome proliferator-activated receptor gamma (Homo sapiens) (P37231 whole entry, looked up): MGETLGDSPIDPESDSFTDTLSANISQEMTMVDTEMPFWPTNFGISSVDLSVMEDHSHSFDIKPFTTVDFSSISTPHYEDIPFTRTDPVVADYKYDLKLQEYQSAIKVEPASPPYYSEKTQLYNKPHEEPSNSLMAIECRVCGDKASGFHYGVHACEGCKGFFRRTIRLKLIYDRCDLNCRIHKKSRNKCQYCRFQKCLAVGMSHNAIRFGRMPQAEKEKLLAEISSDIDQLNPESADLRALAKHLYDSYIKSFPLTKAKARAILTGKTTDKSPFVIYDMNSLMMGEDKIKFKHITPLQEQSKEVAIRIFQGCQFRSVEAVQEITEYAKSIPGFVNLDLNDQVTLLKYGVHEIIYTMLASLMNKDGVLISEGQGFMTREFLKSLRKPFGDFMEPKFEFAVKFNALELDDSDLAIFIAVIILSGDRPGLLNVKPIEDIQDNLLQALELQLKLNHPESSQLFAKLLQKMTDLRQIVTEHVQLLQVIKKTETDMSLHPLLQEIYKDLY
Sequence of Vitamin D3 receptor (Homo sapiens) (P11473 whole entry, looked up): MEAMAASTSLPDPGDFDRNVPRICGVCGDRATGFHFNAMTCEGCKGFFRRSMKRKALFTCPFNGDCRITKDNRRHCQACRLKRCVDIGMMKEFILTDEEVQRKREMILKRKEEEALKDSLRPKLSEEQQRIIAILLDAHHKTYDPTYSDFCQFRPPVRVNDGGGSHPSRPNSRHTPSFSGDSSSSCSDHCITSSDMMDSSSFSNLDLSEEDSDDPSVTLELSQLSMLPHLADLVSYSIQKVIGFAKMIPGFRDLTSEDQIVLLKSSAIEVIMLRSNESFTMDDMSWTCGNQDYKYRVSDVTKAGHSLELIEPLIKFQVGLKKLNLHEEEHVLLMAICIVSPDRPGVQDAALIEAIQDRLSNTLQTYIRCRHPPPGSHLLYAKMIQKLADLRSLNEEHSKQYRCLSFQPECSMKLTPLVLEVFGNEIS
Sequence of Peroxisome proliferator-activated receptor delta (Homo sapiens) (Q03181 whole entry, looked up): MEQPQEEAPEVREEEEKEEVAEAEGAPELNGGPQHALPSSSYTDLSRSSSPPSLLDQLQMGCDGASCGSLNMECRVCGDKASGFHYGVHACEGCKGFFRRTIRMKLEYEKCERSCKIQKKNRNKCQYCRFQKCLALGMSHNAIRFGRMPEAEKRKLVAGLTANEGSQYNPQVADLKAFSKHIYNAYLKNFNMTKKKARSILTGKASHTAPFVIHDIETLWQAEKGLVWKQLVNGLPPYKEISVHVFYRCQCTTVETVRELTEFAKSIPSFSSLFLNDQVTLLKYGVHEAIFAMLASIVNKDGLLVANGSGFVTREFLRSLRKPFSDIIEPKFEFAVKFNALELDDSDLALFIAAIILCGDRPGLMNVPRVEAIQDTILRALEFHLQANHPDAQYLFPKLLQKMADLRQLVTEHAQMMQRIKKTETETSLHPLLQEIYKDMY

With `CC(C)(C)C(=O)c1ccccc1`, the Potency entry in [1], in experiment [2] and in experiment [3] was “inactive” each time. The molecule was called inactive in [4], in experiment [5], in experiment [6], in experiment [7], in experiment [8] and in experiment [9]. Moreover, the call in experiment [10], in experiment [11], in experiment [12] and in [13] was inactive.

For `C=COCC1CCC(COC=C)CC1` (configuration not stated), the Potency entry in [1], in [2], in experiment [14] and in experiment [3] was “inactive” throughout. For the same molecule, the molecule was classed as inactive in [15], in experiment [4], in experiment [16], in experiment [7], in [9] and in [11]. The molecule was classed as inactive in experiment [12] and in [13].

For the molecule `Cc1ccccc1N=C(N)N=C(N)N`, the Potency entry in experiment [1], in [17], in experiment [14] and in experiment [3] was “inactive” each time. In addition, the molecule was classed as inactive in experiment [15], in [4], in experiment [5], in experiment [18], in experiment [16] and in experiment [6]. For the same molecule, the result in [7], in [8], in experiment [11] and in experiment [12] was inactive.

With `C=CC(=O)OCCCl`, the Potency entry in experiment [1], in [17], in experiment [14], in experiment [19] and in experiment [3] was “inactive” in each case. The molecule was classed as inactive in experiment [15], in [4], in experiment [5], in [18], in [16] and in experiment [7]. The outcome in [20], in experiment [9], in experiment [10], in experiment [11], in experiment [12] and in [13] was inactive.

As to `CCCCc1nc(Cl)c(CO)n1Cc1ccc(-c2ccccc2-c2nn[nH]n2)cc1`, the Potency result in experiment [1], in experiment [17] and in experiment [19] was “inactive” each time. Besides, the Potency in experiment [14] is 23.9 µM (active). For the same molecule, the call in experiment [15], in experiment [4], in [18], in [16], in experiment [6] and in experiment [7] was inactive. Further, the outcome in [8], in experiment [9], in [10] and in [11] was inactive.

On to `CNCCO`, for which the Potency result in [1], in [2] and in experiment [14] was “inactive” throughout. The molecule was called inactive in experiment [4], in experiment [5], in experiment [18], in experiment [6], in experiment [7] and in experiment [8]. In addition, the molecule was classed as inactive in experiment [10] and in experiment [11].

Turning to `CCN1CCOCC1`, the Potency result in [1], in experiment [17], in [14] and in experiment [3] was “inactive” in each case. Further, the call in experiment [15], in experiment [4], in experiment [5], in [18], in experiment [16] and in experiment [6] was inactive. Moreover, the molecule was classed as inactive in experiment [7], in experiment [9], in [10], in experiment [11], in experiment [12] and in [13].

Consider `c1coc(CNc2ncnc3nc[nH]c23)c1`, for which the Potency entry in [1], in experiment [2] and in experiment [14] was “inactive” each time. Further, the molecule was called inactive in [15], in experiment [4], in experiment [5], in experiment [18], in [16] and in [6]. In addition, the outcome in experiment [7], in experiment [8], in [9], in experiment [11], in [12] and in experiment [13] was inactive.

The record behind these values is PubChem BioAssay (Tox21).
